Assay results published in PubChem BioAssay (NCATS).
Records with an inconclusive call do not appear. Entries that show only a call come without a potency. Activity calls are given as the source filed them. Calls come from the whole dose curve; as a rule, active = well fitted curve in the direction sought with a large enough effect; inconclusive = small, poorly fitted or top-dose-only effect, or another doubt; inactive = no such curve, though single readings can be large; an effect the other way counts as inactive or inconclusive. Square brackets hold non-standard residues; d marks the D form. Peptide text beside a SMILES is read from it. * marks the point of attachment. ξ: configuration not given here. Hexanoyl = CCCCCC(=O)*; ξL = CC(C)CC(N)C(=O)O

assay: qHTS for activators of Nrf2/ARE signaling pathway screened against the NCATS CANVASS Library (AID 1347391); settings: ARE-bla HepG2, beta-lactamase reporter, 16 h; series mostly up to 46.1 µM; note: nearly all actives have a fitted effect of over 60% in size; note: potency is the fitted concentration of half-maximal effect
Outline: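 Plate ARE-bla HepG2 cells at 2000/well and let them settle 5 h. Pin-transfer compounds in DMSO, incubate 16 h at 37C. Load CCF4 for 2 h at room temperature and read blue/green fluorescence.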

Compound | Potency
CC(=O)N[C@H](C)c1nc(/C=C/C=C/C(=O)CC2CC(=O)CC[C@]2(C)O)cs1 (stereo not given in full) | inactive
CN1C(=O)C(=O)N2C(=C[C@]3(c4c[nH]c5ccccc45)c4ccccc4N[C@H]23)C1=O | inactive
CN1CC[C@]23c4ccccc4N[C@H]1[C@]21CCN(C)[C@H]3Nc2ccccc21 | inactive
C/C=C1/C2=CCCN3C(=O)O[C@H]([C@H]1O)[C@H]23 | inactive
COC1C(C)OC(OCC23C[C@@H]4[C@H](C)CC[C@H]4C4(C=O)CC2C=C(C(C)C)C34C(=O)O)[C@@H](O)[C@H]1O (stereo not given in full) | inactive
CN1CC[C@@]2([C@@]34CCN(C)[C@@H]3Nc3ccccc34)c3ccccc3N[C@@H]12 | inactive
COc1ccc(-c2oc3cc(OC)cc(OC)c3c(=O)c2O)cc1 | inactive
CC[C@@H](C)[C@H]1NC(=O)C(CC(C)C)NC(=O)[C@@H](CC(C)C)NC(=O)[C@H](Cc2c[nH]c3ccccc23)NC(=O)CNC(=O)[C@@H](CC(N)=O)NC1=O (stereo partly drawn) (cyclo(GW[dL][ξL][dI][dN])) | inactive
Cc1cc(O)cc2c1C(=O)c1c(O)cc(O)cc1C2=O | inactive
C=C[C@]1(C)CC[C@@H]([C@H](C)C(=O)CC=C(C)C)O1 | inactive
CC[C@@H]1C[C@@]2(CC)OC(=O)[C@@]3(CC)[C@H](CC)[C@@H]1[C@@H]23 | inactive
[C-]#[N+][C@@]12C(=O)[C@@H]3[C@@H](O[C@@]4(C(=O)N(C)c5cccc1c54)C3(C)C)C(=O)[C@@]2(C)C=C | inactive
COC(=O)c1cccc2oc(-c3cccc4oc(-c5c(C)cccc5O)nc34)nc12 | 1.86 µM (active)
C[C@@]12CCC[C@@](C)(C(=O)OP(=O)(O)OC[C@H]3O[C@@H](n4cnc5c(N)ncnc54)[C@H](O)[C@@H]3O)[C@H]1C[C@@H](O)[C@@]13C[C@@H](CC[C@@H]21)[C@](C)(O)C3 | inactive
CCC(C)=C1OC(=O)[C@H](C)[C@H](O)[C@H](Cc2cccnc2)NC(=O)C(NC(=O)c2ncccc2O)C(C)OC1=O (stereo not given in full) | inactive
O=C1OC(CCO)c2cccc(O)c21 (stereo not given) | inactive
C=C1C[C@]23C=CC(=O)[C@@](C)(CCCC(C)C(=O)N[C@@H](CO)C(=O)O)[C@@H]2C[C@@H]1CC3 (stereo not given in full) | inactive

Compound | Potency
COc1cc2ccc(=O)oc2c(O)c1O[C@@H]1O[C@H](CO)[C@@H](O)[C@H](O)[C@H]1O | inactive
C/C(=C\[C@@H](C)CC/C=C/CC/C=C/C(=O)O)[C@@H](O)[C@H](C)C(=O)CCCC1CC(=O)NC(=O)C1 | inactive
CO[C@@H](C[C@@H](C)[C@@H](O)/C=C/C=C/CNC(=O)C(C)(C)[C@H](O)\C(C)=C/C=C\C=C\Cc1cnco1)[C@]1(O)[C@@H](C)C(=O)N(C)[C@@]12COC2=O | inactive
O=C1CC(c2ccc(O)cc2)Oc2cc(O)cc(O)c21 (stereo not given) | inactive
CN1CC[C@@]23c4ccccc4N[C@@H]1[C@@]21CCN(C)[C@@H]3Nc2ccccc21 | inactive
C[C@@]12CCC[C@@](C)(C(=O)O)[C@H]1C[C@@H](O)[C@@]13C[C@@H](CC[C@@H]21)[C@](C)(O)C3 | inactive
O=Cc1ccc2n1C[C@]1(OC2)O[C@H](CO)[C@@H](O)[C@@H]1O | inactive
C=C[C@@]1(C)CC[C@@H]([C@H](C)C(C)=O)O1 | inactive
C/C=C(/CO)C(=O)O[C@@H]1[C@H](O)[C@@H](C(=O)OC)O[C@@H]2C[C@H]3OC(n4cnc5c(N)ncnc54)[C@H](OC)[C@H]3O[C@@]12O (stereo not given in full) | 18.6 µM (active)
C/C=C/[C@H]1[C@H]2C(=O)c3c(O)c(C)c(O)c(C)c3[C@]1(C(=O)O)C(=O)C=C2C | inactive
C[C@@]12C[C@@H](C[C@@H]3C(=O)O[C@@H](c4ccoc4)[C@H](OC(=O)c4ccccc4)[C@@H]31)OC2=O | inactive
C=C1CCC2C(C)(C(=O)O)CCC(CC/C(C)=C/C(=O)NC(CCC(N)=O)C(=O)O)[C@@]2(C)C1 (stereo not given in full) | inactive
C=C1[C@@]2(C)CC3C4(C)CCC(O)C(C)(C)C4CCC3(C)[C@]1(C(=O)OC)C(=O)C(C)(O)C2=O (stereo not given in full) | inactive
CC(C)=CCC[C@]1(C)[C@H]2CC(=O)[C@@]3(CO3)[C@@H]1C2 | inactive
CCCCCC(=O)N[C@@H](CC(C)C)C(=O)N[C@H](C=O)CCC(=O)O (Hexanoyl-Leu-Glu-aldehyde) | inactive
CC1(C)CC[C@]2(CO)CC[C@]3(C)C(=CCC4[C@@]5(C)CC[C@H](O)C(C)(C)C5CC[C@]43C)C2C1 (stereo not given in full) | inactive

assay: qHTS for activators of dead-cell proteases activity screened against the NCATS CANVASS Library (AID 1347392); settings: HepG2 cytotoxicity, dead-cell protease luminescence, 5 h; series mostly up to 46.1 µM;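 note: luminescence from protease leaking out of membrane-damaged cells cleaving impermeant substrate; rising signal means more cytotoxicity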
Outline: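 HepG2 cells (2000/well) attached 18 h at 37C, then exposed 5 h to compounds (11-point qHTS). Dead-cell protease activity read as luminescence from cell-impermeant AAF-aminoluciferin substrate after 15 min at room temperature.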

Compound | Potency
CC(=O)N[C@H](C)c1nc(/C=C/C=C/C(=O)CC2CC(=O)CC[C@]2(C)O)cs1 (stereo not given in full) | inactive
CN1C(=O)C(=O)N2C(=C[C@]3(c4c[nH]c5ccccc45)c4ccccc4N[C@H]23)C1=O | inactive
